Measurements published in PubChem BioAssay AID1159580 (chemical genetic matrix, 2015).
Hit rate of the full screen: of about 5,500 compounds, about 2,000 (36%) were called active. Inconclusive results (about 18%) are left out. Cut-off read from the data, not from the text of the source: active = normalized growth mostly below about 0.91 (no sharp cut-off); inconclusive = no clear call, values can overlap the other calls; inactive = mostly above about 0.92. The list shows a part of the results.

Assay: chemical genetic growth profiling, strain panel (AID 1159580);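 note: tested at 20 µM; growth read once vehicle control cultures reached saturation at 30 °C; 1 = growth at the plate median or of vehicle wells; lower values mean less growth of the strain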
Conditions: growth OD

Measured: normalized growth

O=c1cc[nH]c(=S)[nH]1
inactive: S. cerevisiae deletion strains, locus YJR075W, strain HOC1, hits give low values 1.03 | S. cerevisiae deletion strains, locus YKL009W, strain mrt4, hits give low values 1.04 | S. cerevisiae deletion strains, locus YKL068W, hits give low values 1 | S. cerevisiae deletion strains, locus YKL085W, strain MDH1 (second series), hits give low values 1.01 | S. cerevisiae deletion strains, locus YKL085W, strain MDH1, hits give low values 1.01 | S. cerevisiae deletion strains, locus YKL160W, strain elf1, hits give low values 1.06 | S. cerevisiae deletion strains, locus YKL190W, strain CNB1, hits give low values 1.02 | S. cerevisiae deletion strains, locus YKR001C, strain vps1, hits give low values 1.05 | S. cerevisiae deletion strains, locus YKR026C, strain gcn3, hits give low values 1.01 | S. cerevisiae deletion strains, locus YKR091W, strain srl3, hits give low values 1 | S. cerevisiae deletion strains, locus YLL001W, strain dnm1, hits give low values 1.04 | S. cerevisiae deletion strains, locus YLL026W, hits give low values 0.999 | S. cerevisiae deletion strains, locus YLL041C, strain sdh2, hits give low values 1.01 | S. cerevisiae deletion strains, locus YLR027C, strain aat2, hits give low values 1.02 | S. cerevisiae deletion strains, locus YLR039C, strain RIC1, hits give low values 1.09 | S. cerevisiae deletion strains, locus YLR058C, strain SHM2, hits give low values 1.02 | S. cerevisiae deletion strains, locus YLR102C, strain apc9, hits give low values 0.992 | S. cerevisiae deletion strains, locus YLR113W, strain HOG1, hits give low values 1.01 | S. cerevisiae deletion strains, locus YLR221C, strain rsa3, hits give low values 1.01 | S. cerevisiae deletion strains, locus YLR258W, strain gsy2, hits give low values 0.989 | S. cerevisiae deletion strains, locus YLR262C, strain YPT6 (second series), hits give low values 1.03 | S. cerevisiae deletion strains, locus YLR262C, strain YPT6, hits give low values 1.08 | S. cerevisiae deletion strains, locus YLR268W, strain sec22, hits give low values 1.05 | S. cerevisiae deletion strains, locus YLR320W, strain mms22, hits give low values 1.06 | S. cerevisiae deletion strains, locus YLR330W, strain CHS5, hits give low values 1.03 | S. cerevisiae deletion strains, locus YLR342W, strain FKS1 (second series), hits give low values 1 | S. cerevisiae deletion strains, locus YLR342W, strain FKS1, hits give low values 1.01 | S. cerevisiae deletion strains, locus YLR357W, strain rsc2, hits give low values 1.04 | S. cerevisiae deletion strains, locus YLR370C, strain arc18, hits give low values 0.997 | S. cerevisiae deletion strains, locus YLR371W, strain rom2, hits give low values 0.996 | S. cerevisiae deletion strains, locus YLR384C, strain iki3, hits give low values 1.01 | S. cerevisiae deletion strains, locus YLR418C, strain cdc73, hits give low values 1.03 | S. cerevisiae deletion strains, locus YML016C, strain PPZ1, hits give low values 1.02 | S. cerevisiae deletion strains, locus YML032C, strain rad52, hits give low values 1.05 | S. cerevisiae deletion strains, locus YML120C, strain ndi1, hits give low values 1.01 | S. cerevisiae deletion strains, locus YML124C, strain tub3, hits give low values 1.01 | S. cerevisiae deletion strains, locus YMR058W, strain fet3, hits give low values 1.01 | S. cerevisiae deletion strains, locus YMR078C, strain ctf18, hits give low values 1.02 | S. cerevisiae deletion strains, locus YMR125W, strain sto1, hits give low values 1.05 | S. cerevisiae deletion strains, locus YMR129W, hits give low values 0.999 | S. cerevisiae deletion strains, locus YMR205C, strain PFK2, hits give low values 1.05 | S. cerevisiae deletion strains, locus YMR223W, strain ubp8, hits give low values 0.992 | S. cerevisiae deletion strains, locus YMR231W, strain pep5, hits give low values 1.01 | S. cerevisiae deletion strains, locus YMR263W, strain SAP30, hits give low values 1.03 | S. cerevisiae deletion strains, locus YMR307W, strain GAS1, hits give low values 1.01 | S. cerevisiae deletion strains, locus YNL067W, strain RPL9B, hits give low values 1.03 | S. cerevisiae deletion strains, locus YNL071W, strain lat1, hits give low values 1.02 | S. cerevisiae deletion strains, locus YNL128W, strain TEP1, hits give low values 1.03 | S. cerevisiae deletion strains, locus YNL153C, strain GIM3, hits give low values 1.03 | S. cerevisiae deletion strains, locus YNL183C, strain NPR1, hits give low values 0.921 | S. cerevisiae deletion strains, locus YNL209W, strain ssb2, hits give low values 1 | S. cerevisiae deletion strains, locus YNL233W, strain BNI4, hits give low values 1.01 | S. cerevisiae deletion strains, locus YNL248C, strain rpa49, hits give low values 1.09 | S. cerevisiae deletion strains, locus YNL250W, strain rad50, hits give low values 1.01 | S. cerevisiae deletion strains, locus YNL271C, strain bni1, hits give low values 1.01 | S. cerevisiae deletion strains, locus YNL298W, strain CLA4, hits give low values 1.02 | S. cerevisiae deletion strains, locus YNL307C, strain MCK1, hits give low values 1.01 | S. cerevisiae deletion strains, locus YNL322C, strain KRE1 (second series), hits give low values 1.02 | S. cerevisiae deletion strains, locus YNL322C, strain KRE1, hits give low values 1.02 | S. cerevisiae deletion strains, locus YNR049C, strain mso1, hits give low values 1 | S. cerevisiae deletion strains, locus YNR052C, strain pop2, hits give low values 1 | S. cerevisiae deletion strains, locus YOL006C, strain TOP1, hits give low values 1.1 | S. cerevisiae deletion strains, locus YOL012C, strain htz1 1.32 | S. cerevisiae deletion strains, locus YOL147C, strain pex11, hits give low values 1.01 | S. cerevisiae deletion strains, locus YOR001W, strain rrp6, hits give low values 0.972 | S. cerevisiae deletion strains, locus YOR061W, strain CKA2, hits give low values 1.02 | S. cerevisiae deletion strains, locus YOR069W, strain VPS5, hits give low values 1.01 | S. cerevisiae deletion strains, locus YOR070C, strain gyp1, hits give low values 0.997 | S. cerevisiae deletion strains, locus YOR080W, strain dia2, hits give low values 1 | S. cerevisiae deletion strains, locus YOR083W, strain WHI5, hits give low values 1.06 | S. cerevisiae deletion strains, locus YOR106W, strain vam3, hits give low values 1.05 | S. cerevisiae deletion strains, locus YOR136W, strain idh2, hits give low values 1.01 | S. cerevisiae deletion strains, locus YOR144C, strain elg1, hits give low values 1.02 | S. cerevisiae deletion strains, locus YOR184W, strain ser1, hits give low values 1.03 | S. cerevisiae deletion strains, locus YOR231W, strain MKK1, hits give low values 1.01 | S. cerevisiae deletion strains, locus YOR265W, strain rbl2, hits give low values 1.02 | S. cerevisiae deletion strains, locus YOR270C, strain vph1, hits give low values 1.04 | S. cerevisiae deletion strains, locus YOR290C, strain snf2, hits give low values 1.04 | S. cerevisiae deletion strains, locus YOR316C, strain cot1, hits give low values 0.998 | S. cerevisiae deletion strains, locus YPL051W, strain arl3, hits give low values 1.05 | S. cerevisiae deletion strains, locus YPL055C, strain LGE1, hits give low values 1.06 | S. cerevisiae deletion strains, locus YPL078C, strain atp4, hits give low values 1.06 | S. cerevisiae deletion strains, locus YPL106C, strain sse1, hits give low values 1 | S. cerevisiae deletion strains, locus YPL240C, strain hsp82, hits give low values 1.01 | S. cerevisiae deletion strains, locus YPL241C, strain CIN2, hits give low values 1.01 | S. cerevisiae deletion strains, locus YPL256C, strain CLN2, hits give low values 1 | S. cerevisiae deletion strains, locus YPR119W, strain clb2, hits give low values 1 | S. cerevisiae deletion strains, locus YPR141C, strain kar3, hits give low values 1.01 | S. cerevisiae deletion strains, locus YPR163C, strain tif3, hits give low values 1.02 | S. cerevisiae deletion strains, locus YPR167C, strain met16, hits give low values 1.02 | S. cerevisiae deletion strains, strain wtn01, hits give low values 1.04 | S. cerevisiae strains, strain wild type, hits give low values 1.03
